Assay results published in PubChem BioAssay (Tox21).
“And” between values parts separate entries of the source, which are not always exact repeats. Equal entries are not always repeated. Results filed as inconclusive are left out. More than one record can exist for a structure, and the calls need not agree. The source made the active and inactive calls. Calls come from the whole dose curve; as a rule, active = well fitted activation curve with a large enough effect in the repeat runs; inconclusive = weak or mixed curves; inactive = no such curve, though single readings can be large or run the other way.

molecular target: Nuclear receptor subfamily 1 group I member 2 (Homo sapiens) (UniProt O75469); test: Human pregnane X receptor (PXR) small molecule agonists, qHTS assay (AID 1346982); conditions: PXR-Luc HepG2, CYP3A4 luciferase reporter, 24 h; series mostly up to 92.4 µM; activation: at the top concentration; note: nearly all actives have a fitted effect of over 35% in size
Source text: National Center for Advancing Translational Sciences [NCATS]
NIH Chemical Genomics Center [NCGC]
U.S. Environmental Protection Agency [EPA]
National Institutes of Environmental Health Sciences [NIEHS]
National Toxicology Program [NTP]
The human pregnane X receptor (hPXR) regulates the expression of several drug metabolizing enzymes and induction of these proteins is a major mechanism for developing drug resistance in cancer. One such key enzyme catalyzing the drug metabolism is cytochrome P450 3A4 (CYP3A4). Changes in CYP3A4 expression affect drug metabolism, thereby reducing the therapeutic efficacy and altering toxicological response to a drug and which finally causes adverse drug interaction. To screen Tox21 libraries for compounds that activate hPXR-mediated CYP3A4 gene expression, PXR-Luc HepG2 cells were used.
PXR-Luc HepG2 cells were dispensed at 2,000 per well in 5uL of assay medium containing 5% charcoal-stripped FBS into white solid bottom 1536-well plates (Corning Life Sciences, Corning, NY) using a Multidrop Combi (Thermo Scientific, Waltham, MA) dispenser. The assay plates were incubated at 37 C and 5% CO2 for 5hr, and then 23nL of compounds dissolved in DMSO and positive control were transferred using a Pintool station (Wako, San Diego, CA). The assay plates were incubated at 37C and 5% CO2 for 24hr. For luciferase read, 4uL of ONE-Glo reagent (Promega Corporation, Madison, WI) was added to each well of the assay plates using Flying Reagent Dispenser (FRD, Aurora Discovery, San Diego, CA) and incubated the assay plates at room temperature for 30min. The luminescence signal was quantified using a ViewLux plate reader (Perkin Elmer, Shelton, CT).
% is set by controls: 0 for no effect and ±100 for the full control effect; potency is the fitted concentration of half-maximal effect.

Nuclear receptor subfamily 1 group I member 2 (Homo sapiens), sequence (O75469 whole entry, looked up): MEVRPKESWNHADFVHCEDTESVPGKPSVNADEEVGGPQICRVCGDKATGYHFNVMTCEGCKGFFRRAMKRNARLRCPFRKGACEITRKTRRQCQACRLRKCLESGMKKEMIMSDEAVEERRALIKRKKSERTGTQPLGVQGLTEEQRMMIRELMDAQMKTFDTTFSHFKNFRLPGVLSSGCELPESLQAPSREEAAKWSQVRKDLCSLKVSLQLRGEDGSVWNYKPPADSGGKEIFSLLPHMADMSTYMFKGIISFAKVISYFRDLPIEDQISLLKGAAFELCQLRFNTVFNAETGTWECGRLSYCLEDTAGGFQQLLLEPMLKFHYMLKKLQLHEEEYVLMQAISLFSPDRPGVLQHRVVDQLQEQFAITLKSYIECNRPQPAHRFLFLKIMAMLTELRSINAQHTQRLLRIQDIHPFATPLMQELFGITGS

| SMILES | activation | Potency |
| --- | --- | --- |
| N#CC(C#N)=C(C#N)C#N | -0.228% (inactive) |  |
| FC(Cl)(Cl)C(F)(Cl)Cl | 1.72% (inactive) |  |
| O=C(N/N=C/c1ccc([N+](=O)[O-])o1)c1cc([N+](=O)[O-])cc([N+](=O)[O-])c1O | 11.7% [at 42.5 µM] (inactive) |  |
| CCCN(CCC)c1c([N+](=O)[O-])cc(C(C)C)cc1[N+](=O)[O-] |  | 23.8 µM (active) |
| CC1(C)CC(=O)CC(C)(C)N1[O] | 17.9% (inactive) |  |
| CN1CC[C@]23c4c5ccc(O)c4O[C@H]2[C@@H](O)C=C[C@H]3[C@H]1C5 | -5.16% (inactive) |  |
| CCc1ccccc1N | 7.61% (inactive) |  |
| CCCCCCCCP(=O)(O)O | 8.32% (inactive) |  |
| CCCC[N+]1(C)[C@@H]2CC(OC(=O)[C@H](CO)c3ccccc3)C[C@H]1[C@@H]1O[C@@H]12 (stereo not given in full) | -5.46% [at 42.5 µM] (inactive) |  |
| CCCCCBr | 7.31% (inactive) |  |
| C=CCSSCC=C | 6.62% (inactive) |  |
| O=P(OCC(Br)CBr)(OCC(Br)CBr)OCC(Br)CBr (stereo not given) |  | 55.2 µM (active) and 51.7 µM (active) |
| CCCCC(CC)COC(=O)c1c(Br)c(Br)c(Br)c(Br)c1C(=O)OCC(CC)CCCC (stereo not given) |  | 16.8 µM (active) |
| CCCC[N+](CCCC)(CCCC)CCCC | 18.8% (inactive) |  |
| O=[N+]([O-])O[C@H]1CO[C@H]2[C@@H]1OC[C@H]2O[N+](=O)[O-] | -1.6% [at 42.5 µM] (inactive) |  |
| O=C(NC(=O)c1cc(F)c(F)cc1Cl)Nc1cc(F)ccc1N1CCC(C(=O)O)CC1 | -12% [at 42.5 µM] (inactive) |  |
| CCCCCCCCCCCCN(C)C | 6.03% (inactive) |  |
| C=CCc1ccc(OC(=O)Cc2ccccc2)c(OC)c1 | 4.41% (inactive) |  |
| O=C(O)COc1cc(Cl)c(Cl)cc1Cl |  | inactive |
| c1ccc2c(c1)sc1ccccc12 | -2.85% [at 42.5 µM] (inactive) |  |

| SMILES | activation | Potency |
| --- | --- | --- |
| CC(C)(C)CC(C)(C)c1ccc(O)cc1 |  | 19.3 µM (active) and inactive |
| CCCSP(=S)(OCC)Oc1ccc(SC)cc1 (stereo not given) |  | 17.2 µM (active) |
| Clc1ccccc1 |  | 24 µM (active) |
| NC(=S)c1c(Cl)cccc1Cl | 20.9% (inactive) |  |
| CN1C[C@H](C(=O)N[C@]2(C)O[C@@]3(O)[C@@H]4CCCN4C(=O)[C@H](Cc4ccccc4)N3C2=O)C=C2c3cccc4[nH]cc(c34)C[C@H]21 |  | 2.74 µM (active) and 4.03 µM (active) |
| C[N+](C)(C)CC1CO1 (stereo not given) | -3.26% (inactive) |  |
| NP(N)(=O)NC(=O)c1ccc(F)cc1 | -7.51% [at 42.5 µM] (inactive) |  |
| CC[N+]1(CCOC(=O)C(O)(c2ccccc2)c2ccccc2)CCCCC1 | -16.6% [at 42.5 µM] (inactive) |  |
| O=S(=O)(c1ccccc1)c1ccccc1 | 8.37% (inactive) |  |
| OCCSSCCO | 11.9% (inactive) |  |
| CCCCC1C(=O)NC(=O)N(C2CCCCC2)C1=O (stereo not given) | -0.8% [at 42.5 µM] (inactive) |  |
| CC(C)c1ccc(OP(=O)(Oc2ccc(C(C)C)cc2)Oc2ccc(C(C)C)cc2)cc1 |  | 4.36 µM (active) and 5.45 µM (active) and 10.9 µM (active) |
| CCCN(CCOc1c(Cl)cc(Cl)cc1Cl)C(=O)n1ccnc1 |  | 7.86 µM (active) and 3.44 µM (active) |
| Nc1cccc2ccccc12 |  | 48.9 µM (active) and 61.1 µM (active) |
| CCOP(=S)(OCC)SCSc1cc(Cl)ccc1Cl | 3.94% (inactive) |  |
| CC(C)C1(C)N=C(c2ncccc2C(=O)O)NC1=O (stereo not given) | 7% (inactive) |  |
| Nc1ccccc1C(=O)OCC(O)CO (stereo not given) | 1.94% [at 42.5 µM] (inactive) |  |
| CN(C)c1ccc(N=O)cc1 |  | 21.8 µM (active) and 9.69 µM (active) |
| C=CCOC(=O)C(C)(C)OC(=O)c1cc(-n2c(=O)cc(C(F)(F)F)n(C)c2=O)ccc1Cl |  | 4.24 µM (active) |
| NNCCO | -4.55% (inactive) |  |
